From PubChem
This is a sample that favours compounds with a hit; in the whole collection about 18% have one here.
TDP1 cell noCPT: qHTS for Inhibitors of human tyrosyl-DNA phosphodiesterase 1 (TDP1): qHTS in cells in absence of CPT | DT40 Tdp1-/- hTDP1 cells, no CPT, ATP luminescence, 48 h | Potency, µM (titrated, usually from 46.2 µM), most hits filed as inhibitors | 420,000 compounds, 15% hits; also: nearly all actives have a fitted effect of over 55% in size
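Chicken DT40 Tdp1-/- cells complemented with human TDP1, screened without camptothecin (DMSO vehicle only), 400 cells/well. Compounds pin-transferred, cells incubated at 37 °C for at least 48 hr. Growth read as ATP-dependent luminescence (CellTiter-Glo, 30 min at RT).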
TDP1 inh: qHTS Assay for Inhibitors of Tyrosyl-DNA Phosphodiesterase (TDP1) | AID 485290, 2010 | Potency, µM (highest dose often 130 µM), most hits filed as inhibitors | recombinant TDP1, AlphaScreen DNA substrate cleavage | 350,000 compounds, 0.28% hits | Tyrosyl-DNA phosphodiesterase 1 (Homo sapiens), Q9NUW8; also: nearly all actives have a fitted effect of over 40% in size
Target sequence (Q9NUW8 whole entry, looked up): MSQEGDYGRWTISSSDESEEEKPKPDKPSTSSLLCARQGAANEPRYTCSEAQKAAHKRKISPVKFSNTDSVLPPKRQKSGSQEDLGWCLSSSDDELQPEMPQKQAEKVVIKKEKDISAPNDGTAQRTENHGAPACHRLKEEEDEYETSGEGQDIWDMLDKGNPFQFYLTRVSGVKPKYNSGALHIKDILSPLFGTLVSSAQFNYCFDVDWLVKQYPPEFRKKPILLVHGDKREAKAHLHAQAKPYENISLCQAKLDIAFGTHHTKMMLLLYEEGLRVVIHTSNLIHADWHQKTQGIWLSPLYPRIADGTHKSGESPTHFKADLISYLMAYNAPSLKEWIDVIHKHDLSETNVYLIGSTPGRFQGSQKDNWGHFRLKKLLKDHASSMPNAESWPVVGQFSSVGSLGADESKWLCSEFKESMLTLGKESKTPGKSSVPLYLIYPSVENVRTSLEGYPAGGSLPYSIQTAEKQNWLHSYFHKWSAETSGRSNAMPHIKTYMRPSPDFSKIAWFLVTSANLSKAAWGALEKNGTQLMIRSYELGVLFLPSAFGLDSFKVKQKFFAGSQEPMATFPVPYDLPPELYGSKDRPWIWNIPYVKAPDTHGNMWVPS
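Recombinant E. coli-expressed Tdp1 (1 nM) preincubated with compound 15 min at RT, then 5'-biotin/3'-phosphotyrosine-FITC DNA substrate (15 nM) added for 5 min. AlphaScreen beads (10 ug/ml) added, 10 min RT; tyrosine-FITC cleavage read as signal loss.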
VDR inhibitor: Inhibitors of the vitamin D receptor (VDR): qHTS; Vitamin D3 receptor (Homo sapiens), P11473; VDR-SRC2-3 peptide fluorescence polarization, 2 h; Potency, µM, actives largely listed as inhibitors; 400,000 compounds, 0.93% hits
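After 23 nl compound addition and a short centrifugation, plates sat for 2 hours at ambient temperature; polarization of fluorescence then indicated loss of VDR binding to peptide SRC2-3.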
GCN5L2 inh: qHTS Assay for Inhibitors of GCN5L2; Histone acetyltransferase KAT2A (Homo sapiens), Q92830; GCN5L2 HAT assay, ThioGlo1 CoA-SH fluorescence; Potency, µM (series often up to 58.9 µM), actives largely listed as inhibitors; 390,000 compounds, 0.21% hits; AID 504327, 2011
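Fluorescence readout, Ex340nm/Em540nm: ThioGlo1 (50uM final) reacts with free CoA thiol released as 20nM GCN5L2 acetylates H3(1-25) peptide (75uM) using acetyl-CoA (70uM). Compound and enzyme sat 15 min beforehand; 20 min room-temperature reaction.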
PLK1 PBD inh: qHTS for Inhibitors of PLK1-PDB (polo-like kinase 1 - polo-box domain): Primary Screen; 360,000 compounds, 2.8% hits; AID 720504, 2013; Potency, µM, actives largely listed as inhibitors; Plk1 PBD binding of FITC phosphopeptide, fluorescence polarization; also: series mostly up to about 57 µM; nearly all actives have a fitted effect of over 65% in size
DT40 TDP1 CPT: qHTS for Inhibitors of human tyrosyl-DNA phosphodiesterase 1 (TDP1): qHTS in cells in presence of CPT. chicken DT40 Tdp1-/-;hTDP1 cells + 20 nM CPT, ATP luminescence, 48 h. Potency, µM (doses to about 46.2 µM), usual class: inhibitors. 420,000 compounds, 12% hits. AID 686979, 2013; also: nearly all actives have a fitted effect of over 55% in size
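Chicken DT40 Tdp1-/- cells complemented with human TDP1, 400 cells/well, exposed to compounds plus 20 nM camptothecin for at least 48 h at 37 C; viability read as ATP content by CellTiter-Glo luminescence.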
Numbers stand for hits; . = inactive; ? = inconclusive; / = no result given; ! = a repeat was not active; [ ] = another dose, or the depositor's remark. Calls follow the shape of the dose curve; as a rule, active = well fitted curve in the direction sought with a large enough effect; inconclusive = small, poorly fitted or top-dose-only effect, or another doubt; inactive = no such curve, though single readings can be large; an effect the other way counts as inactive or inconclusive.

SMILES | TDP1 cell noCPT | TDP1 inh | VDR inhibitor | GCN5L2 inh | PLK1 PBD inh | DT40 TDP1 CPT
CCN1CCN(C(=O)c2ccc3c(c2)N(Cc2cc(C)ccc2C)C(=O)c2ccccc2S3(=O)=O)CC1 | . | . | . | . | / | .
Cc1cc(NC(=O)CSc2nnc(-c3ccccc3)n2C)no1 | . | . | . | . | 23.8µM | .
CC(C(=O)Nc1ccccc1)n1nnc2sc3c(c2c1=O)CCCC3 (centres undefined) | . | . | . | . | / | ?
COc1ccc(/C=C2\SC(=O)N(CCCC(=O)Nc3ccc(C(=O)O)cc3)C2=O)cc1OC | . | . | . | . | . | .
CCOC(=O)C1(CCOc2ccccc2)CCN(Cc2ccc(OC)c(O)c2)CC1 | ? | / | . | . | . | 16µM
O=C(NCc1ccccc1)c1ccc(CSc2nc3cccnc3n2Cc2ccccc2)cc1 | 18µM | . | . | . | / | 4.6µM
O=C1C(NS(=O)(=O)c2ccccc2)=C(N2CCN(c3ccc(F)cc3)CC2)C(=O)c2ccccc21 | ? | / | ? | . | ? | ?
O[C@@H]([C@H](O)[C@H](O)CBr)[C@H](O)CBr | 12µM! | . | . | . | . | 18µM!
O=C(C1CCN(S(=O)(=O)c2cccc3nonc23)CC1)N1CCCCC1 | . | . | . | . | . | .
O=C(O)c1cc(Cl)c2c(c1)[C@@H]1C=CC[C@@H]1[C@H](c1ccc(S(=O)(=O)N3CCOCC3)cc1)N2 | . | . | ? | ? | 26.7µM | .
Cc1noc(C)c1-c1nnc(-c2ccc(OC(F)(F)F)cc2)o1 | . | . | . | . | . | .
COC(=O)CSc1nc(SC)nc2c1sc1nc(-c3ccco3)c3c(c12)CC(C)(C)OC3 | . | / | . | / | . | .
COc1ccc(Br)cc1C=NNS(=O)(=O)c1ccc(C)cc1 | 7.31µM | / | / | / | . | ?
COc1ccccc1N1CCN(C(=O)C2CCN(S(=O)(=O)c3cccc4nonc34)CC2)CC1 | ? | . | . | . | / | ?
CCC1CN(CCC(=O)N2CCN(c3ncccn3)CC2)Cc2cc(OC)ccc2O1 (centres undefined) | . | / | / | / | / | .[9.04 µM]
CCCCCCCCCC(=O)N[C@@H]1c2cc(OC)c(OC)cc2C[C@H]1OCc1ccccc1 | . | . | . | . | . | .
COc1ccccc1CNC(=O)COC(=O)c1cnc(C)cn1 | . | / | / | / | . | .
COc1ccc(CC(=O)Nc2cccnc2)cc1 | . | . | . | . | . | .
CC[C@@]1(C(=O)OC)N[C@H](CN(C)C(=O)c2ccc(F)cc2)[C@@H]2C(=O)N(Cc3ccccc3)C(=O)[C@@H]21 | . | . | . | . | . | .
Cc1ccc(NC(=O)c2nc[nH]c2C(=O)NCCCNC(=O)c2[nH]cnc2C(=O)Nc2ccc(C)cc2)cc1 | ? | . | . | . | . | 16µM
CCOC(=O)c1c(C)[nH]c(C(=O)COC(=O)C(C)N2C(=O)C3CCCCC3C2=O)c1C (centres undefined) | ? | . | . | . | . | ?
CC[N+]1(CC)CC2=Cc3c(ccc4ccccc34)CC2C1 (centres undefined) | 21µM | . | . | . | . | ?
O=C(O)c1ccc(Cn2cc(/C=C\[N+](=O)[O-])c3ccccc32)o1 | . | . | 12.6µM | . | 26.7µM | .
CCCCn1c(-c2ccc(S(=O)(=O)N3CCOCC3)cc2)csc1=Nc1ccccc1 | 15µM | .[12.3 µM] | . | . | / | 13µM
CCOc1ccccc1NC(=O)CSc1ncnc2c1oc1ccccc12 | ? | . | . | . | . | 29µM
SMILES | TDP1 cell noCPT | TDP1 inh | VDR inhibitor | GCN5L2 inh | PLK1 PBD inh | DT40 TDP1 CPT
O=C1CC(=O)Nc2cc(S(=O)(=O)Nc3cccc(C(F)(F)F)c3)ccc2N1 | . | . | . | . | . | .
CCCN(CCC)C(=O)C1CCN(c2cc(C)nc3c(-c4ccc(OC)c(OC)c4)c(C)nn23)CC1 | 16µM | . | . | . | . | 18µM
COc1ccc(CC(=O)N/N=C(\C)c2cccnc2)cc1 | . | . | . | . | . | .
Cc1ccc2nc(-c3ccc(N)cc3)sc2c1S(=O)(=O)O | / | 32µM | / | / | / | /
COc1ccc(CN2C[C@@H](CO)O[C@@H](n3cnc4c(NC5CCC5)ncnc43)C2)cc1 | ? | / | / | / | . | ?
CSc1ccccc1OCc1cc(C(=O)NC(C)Cc2cccc(C)n2)no1 (centres undefined) | 13µM | . | . | . | . | 16µM
COc1cccc(NC(=O)C2CCCN(c3ncnc4onc(-c5ccc(F)cc5)c34)C2)c1 (centres undefined) | 16µM | . | . | . | / | ?
COc1ccc(C(=O)CC(=O)C(=O)NCCc2cccc(C)c2)cc1 | ? | . | ? | . | . | ?
COc1cc(NC(=O)Cn2c(-c3ccccc3)cc(C(C)=O)c2C)cc(OC)c1 | 16.4µM | . | . | . | / | 20.6µM
CCOC(=O)c1[nH]c(C)c(CCC(=O)N2CCN(c3cccc(C)c3C)CC2)c1C | 18µM | . | . | . | / | 15µM
Cc1ccc(CSc2nc3cccnc3n2Cc2nc(-c3ccccc3F)oc2C)cc1 | 3.7µM | . | . | . | / | 4.6µM
CCN(CC)S(=O)(=O)c1ccc2c(c1)N(CC(=O)NCCCN1CC(C)CC(C)C1)C(=O)CO2 (centres undefined) | . | . | . | . | . | .
O=C(COC(=O)CCC(=O)c1ccccc1)Nc1nnc(-c2ccccc2)o1 | . | . | . | . | . | .
COc1ccc2oc(=Nc3ccccc3)c(-c3nc4ccccc4[nH]3)cc2c1 | ? | . | . | . | . | 10µM
